The sample as a whole holds a higher share of hits than the screen did.
TDP1 cell noCPT = qHTS for Inhibitors of human tyrosyl-DNA phosphodiesterase 1 (TDP1): qHTS in cells in absence of CPT; DT40 Tdp1-/- hTDP1 cells, no CPT, ATP luminescence, 48 h; Potency, µM (top dose mostly 46.2 µM), usual class: inhibitors; actives 15% (n = 420,000); AID 686978, 2013; further: nearly all actives have a fitted effect of over 55% in size
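No-CPT arm: Tdp1-/-;hTDP1 DT40 cells (400/well) plus compounds, incubated ≥48 hr at 37 °C. Readout CellTiter-Glo luminescence.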
ALOX12 inh = ALOX12 (human) lipoxygenase inhibition. Potency, µM (titrated, usually from 108 µM), actives largely listed as inhibitors. purified 12hLO, xylenol orange hydroperoxide absorbance. AID 1671190. P18054. actives 1.1% (n = 580,000)
Target sequence (P18054 whole entry, looked up): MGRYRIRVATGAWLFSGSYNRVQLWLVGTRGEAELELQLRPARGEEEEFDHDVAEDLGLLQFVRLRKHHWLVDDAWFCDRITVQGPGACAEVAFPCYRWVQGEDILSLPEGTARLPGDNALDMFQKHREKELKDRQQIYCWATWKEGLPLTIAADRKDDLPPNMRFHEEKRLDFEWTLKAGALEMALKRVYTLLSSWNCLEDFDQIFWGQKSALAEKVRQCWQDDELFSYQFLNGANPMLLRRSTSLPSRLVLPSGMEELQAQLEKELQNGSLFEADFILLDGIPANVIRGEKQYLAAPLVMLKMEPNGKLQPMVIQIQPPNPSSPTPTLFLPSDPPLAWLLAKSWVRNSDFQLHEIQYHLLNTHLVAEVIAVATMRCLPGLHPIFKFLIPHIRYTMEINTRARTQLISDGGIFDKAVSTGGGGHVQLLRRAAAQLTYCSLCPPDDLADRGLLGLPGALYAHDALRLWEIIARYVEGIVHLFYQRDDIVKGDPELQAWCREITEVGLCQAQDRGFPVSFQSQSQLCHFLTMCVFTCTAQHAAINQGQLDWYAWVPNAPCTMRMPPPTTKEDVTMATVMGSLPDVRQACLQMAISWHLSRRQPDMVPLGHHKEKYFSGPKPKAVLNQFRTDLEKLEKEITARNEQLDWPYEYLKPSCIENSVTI
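Purified human 12hLO (150 nM final) in 25 mM Hepes, 0.01% Triton X-100, pH 7.0 was preincubated 15 min at room temperature with compound. Then 40 uM arachidonic acid was added, 30 min. Hydroperoxide was read by Fe-XO absorbance ratio 573/405 nm.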
DT40 TDP1 CPT = DT40-hTDP1 cell growth loss with CPT; chicken DT40 Tdp1-/-;hTDP1 cells + 20 nM CPT, ATP luminescence, 48 h; Potency, µM (top dose mostly 46.2 µM), usual class: inhibitors; actives 12% (n = 420,000); further: nearly all actives have a fitted effect of over 55% in size
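Cell growth measured by CellTiter-Glo luminescence after a minimum 48 h, 37 C compound exposure with 20 nM CPT in Tdp1-knockout DT40 cells stably expressing hTDP1, seeded 400/well; qHTS titration format.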
IL-1B inflam inh = inhibitors of inflammasome signaling (IL-1 beta secretion); THP-1 LPS/ATP IL-1B secretion, AlphaLISA, 16 h; hits give low values; activity change, % at 57.5 µM; actives 4.7% (n = 360,000); AID 743279; in the data active means activity change below about -50%; inconclusive means mostly about -30% to -49%
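THP-1 cells pretreated 1 hr with compounds (up to 57.5 uM final), then stimulated with LPS (250 ng/mL final) plus ATP (1.25 mM final); secreted IL-1B measured by AlphaLISA after 16 hr, decreased signal indicating inhibition.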
HT1080 IDH1KD tx = HT-1080 IDH1 knockdown cell toxicity (counter line); Potency, µM (titrated, usually from 46.1 µM), hits mostly cytotoxic; HT-1080 IDH1 knockdown viability, ATP luminescence, 48 h; AID 686971; actives 2% (n = 360,000)
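Luminescent ATP read-out (CellTiter-Glo, 10 min at room temperature) after 48 h compound exposure at 37 °C gave viability of IDH1-knockdown HT-1080 cells. Activity was normalised to DMSO and cell-free wells, then fitted as concentration-response curves.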
HT1080NT lethal = kills 2HG-producing HT-1080-NT fibrosarcoma cells. HT-1080-NT fibrosarcoma viability, CellTiter-Glo ATP luminescence, 48 h. Potency, µM (series often up to 46.1 µM), usual class: cytotoxic. actives 1.6% (n = 360,000). AID 686970;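 further: NT is the 2HG producing partner of a matched IDH1 knockdown line; nearly all actives have a fitted effect of over 55% in size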
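Compounds were tested in concentration-response format on HT-1080-NT cells for 48 hours at 37 degrees C. Cell viability came from CellTiter-Glo luminescence; curves were classified by r2, response magnitude and activity.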
Large screens that a line does not name were inactive. Unless noted, the call rests on the fitted dose curve; in most records, active means well fitted curve in the direction sought with a large enough effect; inconclusive means small, poorly fitted or top-dose-only effect, or another doubt; inactive means no such curve, though single readings can be large; an effect the other way counts as inactive or inconclusive.

CN1CCN(c2ccc(NC(=O)c3ccc(C#N)cc3F)cc2Cl)CC1	TDP1 cell noCPT inconclusive
Cc1ccc(NC(=S)NNC(=S)Nc2ccc(C)cc2C)cc1	TDP1 cell noCPT 5.2µM, ALOX12 inh 35µM, DT40 TDP1 CPT 3.7µM
COc1ccc(-c2noc(Nc3cc(OC)cc(OC)c3)n2)cc1	ALOX12 inh 18µM (no result: TDP1 cell noCPT, DT40 TDP1 CPT, IL-1B inflam inh, HT1080 IDH1KD tx, HT1080NT lethal)
Cn1c(=O)c2c(nc(Oc3ccc(-c4ccccc4)cc3)n2C)n(C)c1=O	TDP1 cell noCPT inconclusive
CC(C)COP(=O)(OCC(C)C)C(Nc1ccccc1)c1ccc(F)cc1 (stereo unspecified)	TDP1 cell noCPT inconclusive, DT40 TDP1 CPT inconclusive, IL-1B inflam inh inconclusive, HT1080NT lethal inconclusive
CSCCC(NS(=O)(=O)c1cccs1)C(=O)Nc1ccc(C)c(Cl)c1 (stereo unspecified)	ALOX12 inh 50µM (no result: IL-1B inflam inh, HT1080 IDH1KD tx, HT1080NT lethal)
O=C(NCc1ccc(Cl)nc1)c1cccn2cncc12	none (no result: TDP1 cell noCPT, DT40 TDP1 CPT, IL-1B inflam inh, HT1080 IDH1KD tx, HT1080NT lethal)
CCCCn1cnc2c1c(=O)n(CC(=O)NC1CC1)c(=O)n2CCC	none (no result: TDP1 cell noCPT, DT40 TDP1 CPT, IL-1B inflam inh, HT1080 IDH1KD tx, HT1080NT lethal)
O=C(/C=C/c1cccnc1)NCCc1ccc(F)cc1	none (no result: TDP1 cell noCPT, DT40 TDP1 CPT, IL-1B inflam inh, HT1080 IDH1KD tx, HT1080NT lethal)
CCC1CCCCN1S(=O)(=O)c1ccc(S(=O)(=O)N(Cc2ccccn2)CC2CCCO2)cc1 (stereo unspecified)	TDP1 cell noCPT 23.1µM, DT40 TDP1 CPT 23.1µM
Cc1ccc(NC(=O)c2cccs2)cc1NC(=O)c1ccc(F)cc1	TDP1 cell noCPT inconclusive, IL-1B inflam inh -60.0, HT1080 IDH1KD tx inconclusive
COc1ccc(/C=C(/C#N)c2nc3ccccc3[nH]2)cc1OC(F)F	none (no result: TDP1 cell noCPT, DT40 TDP1 CPT, IL-1B inflam inh, HT1080 IDH1KD tx, HT1080NT lethal)
CC(=O)Nc1ccc(CN2CCn3c(nn(-c4cccc(Cl)c4)c3=O)C2)cc1	none (no result: TDP1 cell noCPT, DT40 TDP1 CPT, IL-1B inflam inh, HT1080 IDH1KD tx, HT1080NT lethal)
Cc1cc(C)cc(NC(=S)N(Cc2ccc(Cl)cc2)Cc2ccc(C(=O)O)cc2)c1	ALOX12 inh 35µM, HT1080 IDH1KD tx inconclusive
Cc1ccc(-n2cc(-c3ccc([N+](=O)[O-])cc3)[nH]c2=S)c(C)c1	TDP1 cell noCPT 16µM, ALOX12 inh inconclusive, DT40 TDP1 CPT 16µM
COc1ccc(OC)c(-c2csc(NC(=O)C3CSC4(C)CCC(=O)N34)n2)c1 (stereo unspecified)	TDP1 cell noCPT inconclusive, DT40 TDP1 CPT inconclusive, IL-1B inflam inh -55
CCC/C(=N\NC(=O)c1ccc(OC)c(OC)c1)c1ccccc1	none
O=C(Nc1ccccc1)c1ccc(NC2CCCCC2)c(S(=O)(=O)N2CCOCC2)c1	TDP1 cell noCPT inconclusive, DT40 TDP1 CPT inconclusive, IL-1B inflam inh -52
COCC1CN(C2CCC2)CC12CCN(C(=O)c1ccn[nH]1)CC2 (stereo unspecified)	none (no result: TDP1 cell noCPT, DT40 TDP1 CPT, IL-1B inflam inh, HT1080 IDH1KD tx, HT1080NT lethal)
CC(C)(C)NC(=O)CSc1nc(C2CC2)nc2ccccc12	none (no result: TDP1 cell noCPT, DT40 TDP1 CPT, IL-1B inflam inh, HT1080 IDH1KD tx, HT1080NT lethal)
N#CC1=C(N)n2c(s/c(=C\c3ccco3)c2=O)=C(C#N)C1c1ccco1 (stereo unspecified)	TDP1 cell noCPT inconclusive, ALOX12 inh 13µM, DT40 TDP1 CPT inconclusive
Cc1cc(OC(C)C(=O)N2CCC(c3nc4ccccc4o3)CC2)ccc1Cl (stereo unspecified)	TDP1 cell noCPT 14.6µM, DT40 TDP1 CPT 23.1µM (no result: IL-1B inflam inh, HT1080 IDH1KD tx, HT1080NT lethal)
CCn1c(C(=O)N2CCC(C(=O)NCCc3ccccc3)CC2)cc2sccc21	TDP1 cell noCPT 26µM, DT40 TDP1 CPT inconclusive (no result: IL-1B inflam inh, HT1080 IDH1KD tx, HT1080NT lethal)
COc1ccc(N2CCN(CCCNC(=O)c3ccc4nc(N5CCCCC5)sc4c3)CC2)cc1	TDP1 cell noCPT inconclusive, ALOX12 inh inconclusive, DT40 TDP1 CPT 16µM (no result: IL-1B inflam inh, HT1080 IDH1KD tx, HT1080NT lethal)
O=C(CCN1C(=O)/C(=C\c2ccccc2)SC1=S)NNC(=O)c1cccnc1	TDP1 cell noCPT inconclusive, DT40 TDP1 CPT inconclusive
O=C(c1ncccc1F)N1C[C@@H](COCC2CC2)[C@H](c2ccccn2)C1	none (no result: TDP1 cell noCPT, DT40 TDP1 CPT, IL-1B inflam inh, HT1080 IDH1KD tx, HT1080NT lethal)
O=C(COC(=O)Cc1ccccc1F)NC(=O)NC1CCCC1	none
CC(=O)N1CCN(c2ccc([N+](=O)[O-])cc2)CC1	none
COc1ccc(NC(=O)c2cc(-c3cc(Cl)ccc3C)n[nH]2)cc1OC	TDP1 cell noCPT inconclusive, DT40 TDP1 CPT inconclusive, IL-1B inflam inh -52
Cn1c(SCC(=O)NC(=O)NC2CCCC2)nnc1-c1ccc(C(C)(C)C)cc1	none (no result: TDP1 cell noCPT, DT40 TDP1 CPT, IL-1B inflam inh, HT1080 IDH1KD tx, HT1080NT lethal)

Screens: PubChem, National Center for Advancing Translational Sciences (NCATS)
